# Laboratory results as given in paper PMC8384837, “Expanding the binding specificity for RNA recognition by a PUF domain”.
# Substitutions are numbered along the chain they refer to.
# Tests used:
# Assay in all cases: yeast three-hybrid, YBZ-1, SC-Leu-His + 0.5 mM 3-AT, 4 days
# Details in all cases: tags: N-Gal4 AD-HA kept; label: inside an RPR1-promoter hybrid RNA with tandem MS2 sites; ssRNA
# PUM1 PUF domain R3-GPD = PUM1 PUF domain R3-GPD (Homo sapiens, UniProt Q14671 828-1176, C935G;R936P;Q939D)
# In short: (§1)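 A centromeric plasmid in strain YBZ-1 co-expressed Pumilio-1 PUF domain libraries, randomized at the three base-contacting residues of each repeat, with matching RNA elements; the strain carries a LexA–MS2 coat fusion and a HIS3 reporter. After four days on SC-Leu (input) or SC-Leu-His + 0.5 mM 3-AT (selection), the repeat regions were PCR-amplified and Illumina-sequenced. The interaction score is the log change in variant frequency from input to selection, using log2 and a pseudocount of 1 where absent.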
# PUM1 PUF domain R6-MHR = molecular target: T1, PUM1 PUF domain R6-MHR (Homo sapiens, UniProt Q14671 828-1176, N1043M;Y1044H;Q1047R)
# T1 sequence: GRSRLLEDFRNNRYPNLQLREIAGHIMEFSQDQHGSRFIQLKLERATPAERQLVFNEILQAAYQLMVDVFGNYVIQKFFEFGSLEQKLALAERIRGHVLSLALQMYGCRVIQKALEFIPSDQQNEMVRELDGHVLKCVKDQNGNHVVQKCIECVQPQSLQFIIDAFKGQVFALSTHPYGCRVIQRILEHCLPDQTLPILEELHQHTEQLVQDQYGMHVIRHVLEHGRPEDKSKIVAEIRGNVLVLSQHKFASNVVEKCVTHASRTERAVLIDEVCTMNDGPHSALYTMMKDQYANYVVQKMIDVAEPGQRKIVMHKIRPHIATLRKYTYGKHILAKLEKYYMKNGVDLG
# In short: as §1
# PUM1 PUF domain R5-RFQ = PUM1 PUF domain R5-RFQ (Homo sapiens, UniProt Q14671 828-1176, C1007R;R1008F)
# In short: as §1
# PUM1 PUF domain R5-RHS = PUM1 PUF domain R5-RHS (Homo sapiens, UniProt Q14671 828-1176, C1007R;R1008H;Q1011S)
# In short: as §1
# PUM1 PUF domain R3-VRA = PUM1 PUF domain R3-VRA (Homo sapiens, UniProt Q14671 828-1176, C935V;Q939A)
# In short: as §1
# PUM1 PUF domain R5-DHC = PUM1 PUF domain R5-DHC (Homo sapiens, UniProt Q14671 828-1176, C1007D;R1008H;Q1011C)
# In short: as §1
# PUM1 PUF domain R4-NRN = PUM1 PUF domain R4-NRN (Homo sapiens, UniProt Q14671 828-1176, H972R;Q975N)
# In short: as §1
# PUM1 PUF domain R4-CNV = PUM1 PUF domain R4-CNV (Homo sapiens, UniProt Q14671 828-1176, N971C;H972N;Q975V)
# In short: as §1
# PUM1 PUF domain R5-KFS = PUM1 PUF domain R5-KFS (Homo sapiens, UniProt Q14671 828-1176, C1007K;R1008F;Q1011S)
# In short: as §1
# PUM1 PUF domain R5-GHS = PUM1 PUF domain R5-GHS (Homo sapiens, UniProt Q14671 828-1176, C1007G;R1008H;Q1011S)
# In short: as §1
# PUM1 PUF domain R5-WHV = PUM1 PUF domain R5-WHV (Homo sapiens, UniProt Q14671 828-1176, C1007W;R1008H;Q1011V)
# In short: as §1
# PUM1 PUF domain R6-TFS = molecular target: T2, PUM1 PUF domain R6-TFS (Homo sapiens, UniProt Q14671 828-1176, N1043T;Y1044F;Q1047S)
# T2 sequence: T1 sequence with M216T, H217F, R220S
# In short: as §1
# PUM1 PUF domain R5-DRT = PUM1 PUF domain R5-DRT (Homo sapiens, UniProt Q14671 828-1176, C1007D;Q1011T)
# In short: as §1
# PUM1 PUF domain R3-SCR = PUM1 PUF domain R3-SCR (Homo sapiens, UniProt Q14671 828-1176, C935S;R936C;Q939R)
# In short: as §1
# PUM1 PUF domain R3-MCR = PUM1 PUF domain R3-MCR (Homo sapiens, UniProt Q14671 828-1176, C935M;R936C;Q939R)
# In short: as §1
sequence,measurement,setting,value
GGCUAGAACUAGUGGAUCCCCCGGCGCCCGGCGGCUCGAGCCCGGGUAAGUGUAAAUAGUCUGCAUGCCGCCGGGCGCCAUGCCUGCAGGUCGACUCUAGAAAACAUG,binding signal,PUM1 PUF domain R3-GPD,1.39 log2 enrichment (interaction score)
same,binding signal,PUM1 PUF domain R6-MHR,5.76 log2 enrichment (interaction score)
same,binding signal,PUM1 PUF domain R5-RFQ,2.95 log2 enrichment (interaction score)
same,binding signal,PUM1 PUF domain R5-RHS,4.26 log2 enrichment (interaction score)
same,binding signal,PUM1 PUF domain R3-VRA,3.97 log2 enrichment (interaction score)
same,binding signal,PUM1 PUF domain R5-DHC,2.98 log2 enrichment (interaction score)
same,binding signal,PUM1 PUF domain R4-NRN,2.83 log2 enrichment (interaction score)
same,binding signal,PUM1 PUF domain R4-CNV,0.77 log2 enrichment (interaction score)
same,binding signal,PUM1 PUF domain R5-KFS,4.28 log2 enrichment (interaction score)
same,binding signal,PUM1 PUF domain R5-GHS,3.25 log2 enrichment (interaction score)
same,binding signal,PUM1 PUF domain R5-WHV,1.26 log2 enrichment (interaction score)
same,binding signal,PUM1 PUF domain R6-TFS,4.51 log2 enrichment (interaction score)
same,binding signal,PUM1 PUF domain R5-DRT,2.42 log2 enrichment (interaction score)
GGCUAGAACUAGUGGAUCCCCCGGCGCCCGGCGGCUCGAGCCCGGGUAAGUGUCAAUAGUCUGCAUGCCGCCGGGCGCCAUGCCUGCAGGUCGACUCUAGAAAACAUG,binding signal,PUM1 PUF domain R5-RHS,5.1 log2 enrichment (interaction score)
same,binding signal,PUM1 PUF domain R5-KFS,5.16 log2 enrichment (interaction score)
same,binding signal,PUM1 PUF domain R5-WHV,2.8 log2 enrichment (interaction score)
same,binding signal,PUM1 PUF domain R5-DRT,1.84 log2 enrichment (interaction score)
GGCUAGAACUAGUGGAUCCCCCGGCGCCCGGCGGCUCGAGCCCGGGUAAGUGUAAUUAGUCUGCAUGCCGCCGGGCGCCAUGCCUGCAGGUCGACUCUAGAAAACAUG,binding signal,PUM1 PUF domain R3-GPD,3.07 log2 enrichment (interaction score)
same,binding signal,PUM1 PUF domain R3-SCR,3.35 log2 enrichment (interaction score)
same,binding signal,PUM1 PUF domain R3-MCR,4.47 log2 enrichment (interaction score)
